Only some compounds are listed: those with a hit (about 3.8% of all), similar ones and a draw of the others.
ATXN2 expr inh: Primary qHTS for Inhibitors of ATXN expression; actives 0.72% (n = 360,000); Potency, µM (titrated, usually from 57 µM), without a hit: top-dose activity change, negative = inhibition, most hits filed as inhibitors; HEK-293 ATXN2-luciferase reporter, luminescence, 24 h; also: % is scaled to controls: 0 for no effect and ±100 for the full control effect; nearly all actives have a fitted effect of over 55% in size
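qHTS (up to 57 uM final) was run with 24 h compound exposure of reporter cells at 37 °C. Each well was multiplexed: SteadyGlo luminescence measured ATXN2-luciferase expression after a fluorogenic Gly-Phe-AFC viability readout (25 uM final).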
HT1080 IDH1KD tx: qHTS for induction of synthetic lethality in tumor cells producing 2HG: qHTS for the HT-1080-IDH1KD cell line; Potency, µM (top dose mostly 46.1 µM), for the others: top-dose activity, negative = toxicity, usual class: cytotoxic; HT-1080 IDH1 knockdown viability, ATP luminescence, 48 h; actives 2% (n = 360,000);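 also: 0% = DMSO wells and -100% = cell-free medium wells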
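Using the IDH1-knockdown HT-1080 line run in the same batch and compound series as the NT line, viability after 48 h at 37 °C was determined by CellTiter-Glo luminescence and expressed as % activity.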
TGFb inhibitor: qHTS for Inhibitors of TGF-b. HepG2 CAGA-GFP TGF-b/SMAD3 reporter, GFP fluorescence, 18 h; TGF-beta stimulated, 500 pg/mL final. actives 1.2% (n = 410,000). AID 588855, 2011. Potency, µM (top dose mostly 46.1 µM), inactives show at the highest dose activity, negative = inhibition, actives largely listed as inhibitors; also: % is scaled to controls: 0 for no effect and ±100 for the full control effect; nearly all actives have a fitted effect of over 65% in size
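Cell-based qHTS in HEPG2 carrying a CAGA-GFP Smad reporter; compounds added before 500 pg/mL final TGF-beta, 18 h incubation at 37 degrees C, GFP fluorescence quantified per cell by imaging cytometry.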
HepG2 tox-1: qHTS for Inhibitors of TGF-b: Cytotox Counterscreen | HepG2 CAGA-GFP viability, ATP luminescence, 18 h | Potency, µM (doses to about 46.1 µM), for the others: at the top dose activity change, negative = cytotoxicity, actives largely listed as cytotoxic | actives 0.76% (n = 410,000) | AID 588856, 2011
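HepG2 CAGA-GFP cells (1000/well, DMEM with 1% FBS) received compound, then TGF-beta at 500 pg/mL final, and were incubated 18 hours at 37 degrees C. Viability was read by CellTiter-Glo luminescence. Media-only wells were set as complete cell-killing and DMSO as no toxicity.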
HT1080-NT tox: qHTS for induction of synthetic lethality in tumor cells producing 2HG: qHTS for the HT-1080-NT fibrosarcoma cell line. HT-1080-NT fibrosarcoma viability, CellTiter-Glo ATP luminescence, 48 h. actives 1.6% (n = 360,000). Potency, µM (doses to about 46.1 µM), for inactives: top-dose activity, negative = less viability, most hits filed as cytotoxic;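 also: NT is the 2HG producing partner of a matched IDH1 knockdown line; 0% = DMSO-treated cells and -100% = media-only wells without cells; nearly all actives have a fitted effect of over 55% in size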
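HT-1080-NT fibrosarcoma cells (2HG-overproducing), 750 cells/well in RPMI with 5% FBS, dosed after 2 h and incubated 48 h at 37C. CellTiter-Glo luminescence normalized to DMSO and no-cell wells; concentration-response curves fitted and classed.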
S2 tox: Viability Counterscreen for Primary qHTS for Inhibitors of ATXN expression; AID 651635, 2014; S2 cells (HEK-293 line with an ATXN2-luciferase reporter) viability, CellTiter-Fluor protease fluorescence, 24 h; Potency, µM (titrated, usually from 56.7 µM), usual class: cytotoxic; actives 0.49% (n = 400,000); also: nearly all actives have a fitted effect of over 40% in size
TGFb CAGA inh: qHTS for Inhibitors of TGF-b: Confirmation of Cherry Picks | shares compounds with TGFb inhibitor | HepG2 CAGA-GFP TGF-b reporter, GFP fluorescence, 18 h; cells stimulated with TGF-beta, 500 pg/mL | Potency, µM (doses to about 46.1 µM), for the others: at the highest dose activity, negative = inhibition, hits mostly inhibitors | actives 63% (n = 1,600) | AID 720534, 2013; also: % is scaled to controls: 0 for no effect and ±100 for the full control effect; nearly all actives have a fitted effect of over 65% in size
HepG2 tox-2: qHTS for Inhibitors of TGF-b: Cytotox Counterscreen for Cherry Picks; shares compounds with TGFb inhibitor; HepG2 CAGA-GFP viability, ATP luminescence, 18 h; cells stimulated with TGF-beta, 500 pg/mL; Potency, µM (top dose mostly 46.1 µM), without a hit: at the highest dose activity, negative = cytotoxicity, usual class: inhibitors; actives 27% (n = 1,600); also: % is scaled to controls: 0 for no effect and ±100 for the full control effect; nearly all actives have a fitted effect of over 70% in size
CCL64 TGFb inh: qHTS for Inhibitors of TGF-b: CCL64 Cells Orthogonal Assay for Cherry Picks. shares compounds with TGFb inhibitor. CCL64 CAGA-GFP reporter, TGF-b stimulated, GFP fluorescence, 18 h. Potency, µM (highest dose often 46.1 µM), inactives show at the top dose activity, negative = inhibition, usual class: inhibitors. actives 41% (n = 1,600); also: nearly all actives have a fitted effect of over 65% in size
TGFb COP inh: qHTS for Inhibitors of TGF-b: Hit Validation in HepG2 Cells using COP promoter | shares compounds with TGFb inhibitor | HepG2 COP-GFP TGF-b reporter, GFP fluorescence, 18 h; cells stimulated by added recombinant TGF-beta | Potency, µM (series often up to 46.1 µM), inactives show at the highest dose activity, negative = inhibition, usual class: inhibitors | actives 3% (n = 1,600); also: nearly all actives have a fitted effect of over 70% in size
Numbers without * were called inactive; i = inactive; ? = inconclusive; / = no result shown. Calls follow the shape of the dose curve; as a rule, active = well fitted curve in the direction sought with a large enough effect; inconclusive = small, poorly fitted or top-dose-only effect, or another doubt; inactive = no such curve, though single readings can be large; an effect the other way counts as inactive or inconclusive. Potency is read from the fitted curve at half-maximal effect.

SMILES	ATXN2 expr inh	HT1080 IDH1KD tx	TGFb inhibitor	HepG2 tox-1	HT1080-NT tox	S2 tox	TGFb CAGA inh	HepG2 tox-2	CCL64 TGFb inh	TGFb COP inh
O=C(CSC1CS(=O)(=O)c2cc([N+](=O)[O-])ccc21)NNC(=O)c1ccccc1 (stereo not drawn)	11%	?	?	-72%	-4%	i	/	/	/	/
Cc1ccc(NC(=O)Cc2cc(C(=O)O)c3ccccc3n2)c(C)c1	/	?	8.9µM*	-53%	-23%	i	?	?	7.3µM*	44%
COc1ccc(OC)c(CN2CCCC(c3nc(C)ncc3-c3ccc(F)cc3)C2)c1 (stereo not drawn)	/	/	/	/	/	i	/	/	/	/
Cc1ccccc1-c1noc(-c2ccc(NCc3ccco3)c([N+](=O)[O-])c2)n1	23%	/	89%	-1%	/	i	/	/	/	/
Cn1cnc(=N)c2[nH]cnc21	292%	/	/	/	/	/	/	/	/	/
Cc1onc(-c2c(F)cccc2Cl)c1C(=O)Nc1nnc(C(F)(F)F)s1	?	?	18µM*	-26%	?	?	21µM*	?	?	35%
COc1ccc(CN(C(=O)/C=C/C(=O)c2ccc(OC)cc2O)C(C(=O)NC2CCCCC2)c2ccncc2)cc1 (stereo not drawn)	-4%	-4%	?	5%	0%	?	/	/	/	/
Oc1ccc(C[C@H]2CNC(=S)N2CC2CCCN2C[C@H](Cc2ccc(O)cc2)N2C[C@H](Cc3ccc(O)cc3)N(CC3CCCCCC3)C2=S)cc1 (stereo partly drawn)	20µM*	?	7.9µM*	-10%	?	?	16µM*	?	3.3µM*	13%
CCOc1ccccc1CN1CCCC(c2nc(C)ncc2-c2ccc(F)cc2)C1 (stereo not drawn)	/	/	/	/	/	i	/	/	/	/
O=C1C(F)=CC(COC(c2ccccc2)(c2ccccc2)c2ccccc2)OC1n1cc(F)c(=O)[nH]c1=O (stereo not drawn)	3.4µM*	21µM*	5µM*	-60%	?	3µM*	2.9µM*	8.2µM*	2.3µM*	?
COc1ccc(C2CC(c3ccccc3)Oc3c(C)ccc(C(C)C)c32)cc1 (stereo not drawn)	/	/	?	-6%	/	/	/	/	/	/
c1ccc(-c2nc3nonc3nc2-c2ccccc2)cc1	?	?	8.9µM*	10µM*	-27%	?	15µM*	?	?	?
Cc1ccc(CCNC(=O)CSCc2nc(-c3ccc(C)cc3)oc2C)cc1	/	/	?	-50%	/	/	/	/	/	/
S=C(Nc1ccccn1)c1ccccn1	5%	?	7.1µM*	-62%	?	i	-22%	?	?	6%
CCNC(=O)[C@H]1O[C@@H](n2cnc3c(N)nc(NCCc4ccc(CCC(=O)O)cc4)nc32)[C@H](O)[C@H]1O	-1%	/	/	/	/	/	/	/	/	/
COc1cc(Cl)c(S(=O)(=O)N2CCCC2)cc1Cl	-4%	-4%	-2%	-15%	-12%	i	/	/	/	/
CC(C)C[C@H]1CNC(=S)N1C[C@H]1CCCN1C[C@H](Cc1ccc(O)cc1)N1C[C@H](Cc2ccccc2)N(CC2CCCCCC2)C1=S	0%	-18%	?	-20%	-27%	?	?	-4%	?	3%
CCOC(=O)/C(C#N)=N/Nc1c(C)n(C)n(-c2ccccc2)c1=O	9%	-8%	0%	-3%	-26%	i	/	/	/	/
CCCc1cc2c(cc1NC(=O)c1ccco1)OCO2	-8%	-4%	?	6%	1%	i	-27%	2%	0%	-2%
Cc1oc(-c2ccccc2NC(=O)c2ccccn2)nc1CNC(=O)c1ccc(Oc2ccccc2)o1	/	/	/	/	/	i	/	/	/	/
O=C1C(Cl)=C(Nc2ccccc2)C(=O)c2ccccc21	?	2%	4.5µM*	6.3µM*	2%	28µM*	3.3µM*	6.5µM*	?	1%
CCN(CC)CCNC(=O)c1cc2c(=O)n(C)c3ccccc3c2s1	-17%	?	-18%	-53%	?	i	/	/	/	/
COc1cccc(Cn2nc(SC)c(S(=O)(=O)c3ccccc3)c2N(C(C)=O)C(C)=O)c1	-30%	/	?	-34%	/	?	/	/	/	/
COCC(=O)Nc1cc(C(=O)N2CC3CC4CC(C3)CC2C4)c2c(c1)nc(-c1ccncc1)n2C	/	/	/	/	/	i	/	/	/	/
Cc1ccc(C(C)C)cc1NC(=O)Nc1ccc([N+](=O)[O-])cc1	/	-1%	7.9µM*	-82%	-5%	?	?	?	18µM*	89%
COc1ccc(OCC(=O)N(Cc2cccc(OC)c2)C2CCS(=O)(=O)C2)cc1 (stereo not drawn)	/	/	2%	-13%	/	/	/	/	/	/
N#CCc1ccc(NC(=O)/C=C/c2ccc([N+](=O)[O-])o2)cc1	8.9µM*	2.9µM*	7.1µM*	11µM*	3.3µM*	13µM*	2.6µM*	5.8µM*	9.2µM*	?
O=C(Nc1ccc(-n2cnnn2)cc1)c1cn2ccccc2n1	4%	?	0%	4%	-29%	i	/	/	/	/
COCc1c(C(=O)N2CCCCCC2)cnn1-c1nccc(-c2cccs2)n1	/	/	/	/	/	i	/	/	/	/

Screening results as filed in PubChem.
